The results in this text go back to the antibiotic and cytotoxicity screens of Wong et al. (2023).

Molecules are shown by their SMILES. About 3,300 (8.5%) of roughly 39,000 compounds were called active. Shown is part of a subset that was picked to be rich in actives.

The test system of the test is HepG2. As to the kind of experiment: cytotoxicity call (relative viability < 0.9). Conditions: 10 µM.
Take `C[C@@H]1CN([C@H](C)CO)C(=O)c2cccc(NS(=O)(=O)c3ccc(Cl)cc3)c2O[C@@H]1CN(C)C(=O)Nc1ccc(C(F)(F)F)cc1`: the cytotoxicity call was “active”.
Next, `C[C@@H]1CN([C@H](C)CO)C(=O)c2cccc(NS(=O)(=O)c3ccc(Cl)cc3)c2O[C@H]1CN(C)Cc1ccc(-c2ccccc2)cc1`: “inactive”; `CC(C)CC#Cc1ccc2c(c1)O[C@H](CN(C)C(=O)c1cccnc1)[C@@H](C)CN([C@@H](C)CO)S2(=O)=O`: “inactive”.
Then `CC(=O)N(C)C[C@@H]1Oc2cc(C#CCN(C)C)ccc2S(=O)(=O)N([C@@H](C)CO)C[C@@H]1C`, with “inactive”; and `C[C@@H]1CN([C@H](C)CO)S(=O)(=O)c2ccc(C#CCN(C)C)cc2O[C@@H]1CN(C)S(=O)(=O)c1cccc(F)c1`, with “inactive”; and `C[C@@H]1CN([C@H](C)CO)C(=O)c2cc(NC(=O)Cn3cnnn3)ccc2O[C@@H]1CN(C)S(=O)(=O)c1cccs1`, with “inactive”.
With `C[C@@H]1CCCCO[C@@H](CN(C)C(=O)c2ccccc2)[C@H](C)CN([C@H](C)CO)C(=O)c2cc(NS(=O)(=O)c3ccc(Cl)cc3)ccc2O1`, the cytotoxicity call was “inactive”.
As for `c1ccc(Oc2ccccc2)cc1`, the cytotoxicity call was “inactive”.
With `COc1ccc(NC(=O)Nc2ccc3c(c2)C(=O)N([C@H](C)CO)C[C@@H](C)[C@H](CN(C)S(=O)(=O)c2ccc(Cl)cc2)OCCCC[C@@H](C)O3)cc1`, the cytotoxicity call was “active”.
Next, `Cc1ccc(S(=O)(=O)N2C[C@H](O)COC[C@H]3O[C@@H](CC(=O)NCc4ccc5c(c4)OCO5)CC[C@@H]32)cc1`: “inactive”; `CO[C@@H](CN(C)C(=O)c1ccc2c(c1)OCO2)[C@H](C)CN([C@@H](C)CO)S(=O)(=O)c1ccc(F)cc1`: “inactive”; `C[C@@H]1CCCCO[C@@H](CN(C)S(=O)(=O)c2ccc(F)cc2)[C@@H](C)CN([C@@H](C)CO)C(=O)c2cc(NC(=O)Nc3ccc(F)cc3)ccc2O1`: “active”.
For `C=CCn1c(=O)c2cnc(Nc3ccc(N4CCN(C)CC4)cc3)nc2n1-c1cccc(C(C)(C)O)n1`, the cytotoxicity call is “active”.
For `COc1ccc(S(=O)(=O)Nc2ccc3c(c2)CC(=O)N([C@H](C)CO)C[C@H](C)[C@@H](CN(C)C)O3)cc1`, the cytotoxicity call was “inactive”.
Consider `C[C@@H]1CN([C@@H](C)CO)C(=O)c2cc(C#CCN(C)C)cnc2O[C@@H]1CN(C)C(=O)CN1CCOCC1`, for which the cytotoxicity call was “inactive”.
Then `COCC(=O)N(C)C[C@@H]1Oc2cc(C#C[C@@H](C)O)ccc2S(=O)(=O)N([C@H](C)CO)C[C@@H]1C`, with “inactive”.
Then `C[C@@H]1CN([C@H](C)CO)C(=O)c2cc(NS(=O)(=O)c3cn(C)cn3)ccc2O[C@@H](C)CCCCO[C@@H]1CN(C)S(=O)(=O)c1cccs1`, with “inactive”; and `C[C@@H]1CCCCO[C@H](CN(C)Cc2ccc(C(F)(F)F)cc2)[C@@H](C)CN([C@H](C)CO)C(=O)c2cc(NS(C)(=O)=O)ccc2O1`, with “inactive”.
For the compound `C[C@@H]1CN([C@H](C)CO)C(=O)c2cccc(NS(=O)(=O)c3cccs3)c2O[C@@H]1CN(C)Cc1ccc(-c2ccccc2)cc1`, the cytotoxicity call is “inactive”.
Then `COCC#Cc1ccc([C@H]2[C@H]3CN(C(=O)CN4CCOCC4)CC(=O)N3[C@H]2CO)cc1`, with “inactive”; and `C[C@@H]1CCCCO[C@@H](CN(C)Cc2ccc(C(=O)O)cc2)[C@H](C)CN([C@@H](C)CO)C(=O)c2cc(NS(=O)(=O)c3ccc(F)cc3)ccc2O1`, with “inactive”; and `CCOC(=O)[C@H]1C/C=C/C[C@H](C(=O)OCC)C(=O)O[C@H]2[C@@H](OC)O[C@H](CO)[C@@H](OC(=O)Nc3ccc(OC)cc3)[C@@H]2OC1=O`, with “inactive”.
Then `C[C@@H]1CCCCO[C@@H](CN(C)Cc2ccc(Cl)c(Cl)c2)[C@@H](C)CN([C@H](C)CO)C(=O)c2cc(NS(=O)(=O)c3cccs3)ccc2O1`, with “inactive”.
As to `C[C@@H]1CCCCO[C@H](CN(C)C(=O)C2CCCCC2)[C@H](C)CN([C@@H](C)CO)C(=O)c2cc(NS(=O)(=O)c3ccc(Cl)cc3)ccc2O1`, the cytotoxicity call is “inactive”.
As to `COc1ccc(S(=O)(=O)N(C)C[C@@H]2OCCCC[C@@H](C)Oc3ccc(NC(=O)Nc4ccc(F)cc4)cc3C(=O)N([C@@H](C)CO)C[C@H]2C)cc1`, the cytotoxicity call was “inactive”.
On to `COc1ccc(NC(=O)Nc2cccc3c2O[C@@H](CN(C)Cc2ccc(C(=O)Nc4ccccc4N)cc2)[C@H](C)CN([C@H](C)CO)C3=O)cc1`, for which the cytotoxicity call was “inactive”.
For `COc1ccc(NC(=O)Nc2ccc3c(c2)CC(=O)N([C@@H](C)CO)C[C@@H](C)[C@H](CN(C)Cc2ccc(Oc4ccccc4)cc2)O3)cc1`, the cytotoxicity call is “active”.
Consider `C[C@@H]1CN([C@@H](C)CO)C(=O)Cc2cc(NC(=O)Nc3cccc4ccccc34)ccc2O[C@@H]1CN(C)Cc1ccncc1`, for which the cytotoxicity call was “active”.
Turning to `C[C@@H]1CN([C@@H](C)CO)C(=O)c2cccc(NC(=O)c3ccc(-c4nccs4)cc3)c2O[C@@H]1CN(C)S(=O)(=O)c1ccc(Cl)cc1`, the cytotoxicity call was “inactive”.
Then `O=C(C[C@H]1CC[C@@H]2[C@H](COC[C@@H](O)CN2C(=O)Nc2cccc(F)c2)O1)NCCCN1CCOCC1`, with “inactive”; and `CC(C)(C)C(=O)OCOP(=O)(OCOC(=O)C(C)(C)C)C(C)(Oc1ccc(O)cc1)P(=O)(OCOC(=O)C(C)(C)C)OCOC(=O)C(C)(C)C`, with “active”.
Next, `C=CCC[C@@H](Cc1ccc(F)cc1)C(=O)O[C@@H](CNC(=O)[C@H](CC=C)CC(=O)N(CCO)Cc1ccccc1)c1ccccc1`: “active”; `O=C(C[C@H]1CC[C@H]2[C@@H](COC[C@@H](O)CN2S(=O)(=O)c2ccccc2)O1)NCCN1CCCCC1`: “inactive”; `Cn1ccnc1C(=O)N[C@@H]1CN(C(N)=O)[C@H]2CCCO[C@@H]12`: “inactive”.
Turning to `CCNC(=O)CCC(N)C(=O)[O-].[K+]` (stereo not drawn), the cytotoxicity call is “inactive”.
In the case of `C[C@H]1CN([C@@H](C)CO)C(=O)c2cc(NS(=O)(=O)c3cn(C)cn3)ccc2O[C@@H]1CN(C)S(=O)(=O)c1ccccc1`, the cytotoxicity call is “inactive”.
Next, `C[C@@H]1CN([C@H](C)CO)C(=O)c2cc(NS(=O)(=O)c3ccc(F)cc3)ccc2O[C@@H]1CN(C)S(C)(=O)=O`: “inactive”; `C[C@@H]1CN([C@H](C)CO)C(=O)c2cccc(NC(=O)C3CCOCC3)c2O[C@@H]1CN(C)Cc1ccncc1`: “inactive”; `O=C1O[C@H](c2ccccc2)[C@H](c2ccccc2)N2[C@H]1[C@@H](C(=O)O)[C@]1(C(=O)Nc3ccc(Cl)cc31)[C@H]2c1ccc(F)cc1`: “inactive”.
Then `COc1ccc(CN(C)C[C@H]2Oc3ccc(NC(=O)CCCN(C)C)cc3C(=O)N([C@H](C)CO)C[C@H]2C)cc1`, with “inactive”; and `C[C@H](CO)N1C[C@H](C)[C@@H](CN(C)C(=O)Nc2ccccc2)Oc2ccc(NS(=O)(=O)c3cn(C)cn3)cc2C1=O`, with “inactive”; and `Oc1ccc(F)c2ccccc12`, with “inactive”.
Then `Cc1ccc(S(=O)(=O)N(C)C[C@H]2Oc3ccc(NC(=O)NC(C)C)cc3CC(=O)N([C@@H](C)CO)C[C@H]2C)cc1`, with “inactive”.
As for `C[C@H](CO)N1C[C@H](C)[C@@H](CN(C)Cc2ccc(Cl)c(Cl)c2)OCCCC[C@H](C)Oc2ccc(NC(=O)Cc3ccccc3)cc2C1=O`, the cytotoxicity call was “active”.
